In PubChem BioAssay (NCI):
The panel holds about 79,000 compounds, 15% with a hit somewhere; the sample as a whole holds those more often. Rule as the data show it: active = growth inhibition above about 70%; inactive = the rest.

Tests used:
[1] = NCI Yeast Anticancer Drug Screen. Data for the rad50 strain (AID 155);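 also: 0% = growth of vehicle-only cultures of the same strain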; settings: S. cerevisiae rad50 strain growth inhibition; at 50.0 µM; hits give high values
Outline: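 Genetically altered yeast (DNA repair pathway); compound treatment; growth inhibition vs vehicle ctrl.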

[2] = NCI Yeast Anticancer Drug Screen. Data for the mec2-1 strain (AID 157); settings: S. cerevisiae mec2-1 strain, at 50.0 µM, hits give high values
Outline: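 mec2-1 yeast strain, carrying an alteration in DNA damage repair or cell cycle control, was exposed to compounds; growth inhibition was measured relative to vehicle-treated controls.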

[3] = NCI Yeast Anticancer Drug Screen. Data for the sgs1 mgt1 strain (AID 161);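 also: 0% = growth of cultures given vehicle only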; settings: S. cerevisiae sgs1 mgt1 strain, at 50.0 µM, hits give high values
Outline: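 Percent growth inhibition was derived by comparing compound-exposed mutant yeast with vehicle-exposed cultures. The strain carries alterations in DNA damage repair.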

[4] = NCI Yeast Anticancer Drug Screen. Data for the cln2 rad14 strain (AID 165);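 also: 0% = growth equal to vehicle treated cultures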; settings: S. cerevisiae cln2 rad14 strain, at 50.0 µM, hits give high values
Outline: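 Yeast carrying cln2 and rad14 alterations (cell cycle control and DNA damage repair) were exposed to compounds. Growth inhibition was measured against vehicle-treated controls.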

[5] = NCI Yeast Anticancer Drug Screen. Data for the bub3 strain (AID 167); settings: S. cerevisiae bub3 mutant strain, at 50.0 µM, hits give high values
Outline: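 Yeast carrying a defined mutation is treated with each compound, and growth is compared with that of vehicle-exposed cells to give inhibition.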

[6] = NCI Yeast Anticancer Drug Screen. Data for the mlh1 rad18 strain (AID 175); settings: S. cerevisiae mlh1 rad18 strain growth inhibition; at 50.0 µM; hits give high values
Outline: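 Growth inhibition of the yeast strain was measured after compound exposure and expressed relative to vehicle-treated controls. The strain carries defined defects in DNA damage repair.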

Measured: growth inhibition

CCOC(=O)c1cn(C)c2c1C(O)=C(C(=O)OC)CC(=O)N2
inactive: [1] 4.5% | [2] 1.1% | [3] -14.2% | [4] 7.2% | [5] -12.6% | [6] -26.8%

CN(/N=C\c1ccc2ccccc2c1)C1=NCCCCN1
inactive: [1] -2.05% | [2] -5.45% | [3] -27.6% | [4] -37% | [5] -0.1% | [6] 1.6%

C=[N+](CNC(=O)CNC(=O)C(Cc1ccc([N+](=O)[O-])cc1)NC(=O)OC(C)(C)C)C(=O)CNC(=O)C(Cc1ccc([N+](=O)[O-])cc1)NC(=O)OC(C)(C)C (stereo unspecified)
inactive: [1] -23.1% | [2] -28% | [3] -29.4% | [4] 3.3% | [5] -12.2% | [6] -18.8%

Cc1ccc2ccccc2[n+]1CC(=O)c1ccc([N+](=O)[O-])cc1
inactive: [1] -16.8% | [2] -30.8% | [3] -9.3% | [4] 9.95% | [5] -11.2% | [6] -12.4%

ONc1ccccc1
inactive: [1] 15.3% | [2] 6.1% | [3] 11.8% | [4] 16.7% | [5] 28.1% | [6] 16.6%

CC1(C)NC(=S)NC1=S
inactive: [1] 5.4% | [2] -6.9% | [3] -13.9% | [4] -26.9% | [5] -4.45% | [6] -4.35%

COc1cc(OC)c(C(=O)/C=C/c2ccncc2)cc1C(=O)O
inactive: [1] 10.1% | [2] -14.6% | [3] 16.2% | [4] 13.3% | [5] 19.6% | [6] -5.85%

CCC(=O)CC(C)=O.CCC(=O)CC(C)=O.[Cu]
inactive: [1] -10.3% | [2] 19.4% | [3] 5.5% | [4] -31% | [5] -2.2% | [6] 14.2%

Oc1c(Cl)cc(Cl)cc1C1N2CCCCC2C2c3cccn3-c3ccccc3N21 (stereo unspecified)
inactive: [1] 22.4% | [2] 5.4% | [3] 18.3% | [4] 14.2% | [5] 21.2% | [6] -30.6%

c1ccc(CN2CCC3(N4CCOCC4)C(C2)N=NN3c2ccccc2)cc1 (stereo unspecified)
inactive: [1] -27.9% | [2] -9.6% | [3] 0.65% | [4] -1.05% | [5] -11.7% | [6] -14.2%

CC(/C=N/N(C)C1=NCCCN1)=N/N(C)C1=NCCCN1
inactive: [1] 14.3% | [2] 1.6% | [3] -7.35% | [4] -35.6% | [5] -2.55% | [6] 11.2%

C=CCCCCCCCCC(=O)NC(C)C(C)(C)C (stereo unspecified)
inactive: [1] 29.9% | [2] 19.8% | [3] 14.7% | [4] 39% | [5] 27.3% | [6] 25.5%

CC(C)(C)OC(=O)NC(CS(=O)(=O)O)C(=O)O (stereo unspecified)
inactive: [1] -39.1% | [2] -11.4% | [3] -2.4% | [4] 13.4% | [5] 13% | [6] -15.3%

CCCCNS(=O)(=O)c1ccc(C)cc1
inactive: [1] -24.6% | [2] -26.4% | [3] -23% | [4] -42.7% | [5] -22% | [6] -21.3%

CCCOc1cc2c(cc1C(C)c1ccc(OCC)cc1)OCO2 (stereo unspecified)
inactive: [1] 36% | [2] -25.8% | [3] -9.3% | [4] 0.9% | [5] -26.8% | [6] -49.8%

COC(=O)C(Cc1ccc2c(c1)OCO2)(NC(=O)c1ccccc1)P(=O)(OC)OC (stereo unspecified)
inactive: [1] -30.5% | [2] 1.05% | [3] -8.6% | [4] 16.8% | [5] -25.1% | [6] -32.5%

CN1C(=O)C23CCCN2C(=O)C1(C)SC(=N)S3 (stereo unspecified)
inactive: [1] 2.35% | [2] 7.6% | [3] -2.55% | [4] -45.4% | [5] 2% | [6] 4.95%

CCOC(=O)c1cnc2nc[nH]n2c1=O
inactive: [1] -52.8% | [2] -54.5% | [3] -11.2% | [4] 11.6% | [5] -67% | [6] -36.5%

CCn1ncc2c1nc(-c1ccccc1)c[n+]2[O-]
inactive: [1] 17.1% | [2] 4% | [3] -34.5% | [4] -12.4% | [5] -44.9% | [6] -52%

C=C(N1CCCCC1)N1CCCCC1
inactive: [1] -2.75% | [2] -25.1% | [3] -9.15% | [4] -46.5% | [5] -15.9% | [6] -11.4%

CC(=O)NNc1nc(C)c(C(=O)NNC(=O)C(=O)Nc2c(C)cccc2C(C)(C)C)s1
inactive: [1] 26.6% | [2] 20.2% | [3] 13.2% | [4] 32.5% | [5] 24.9% | [6] 20.9%

Nc1cccc(OCC(O)CN2CCN(c3ccccc3)CC2)c1 (stereo unspecified)
inactive: [1] 3.7% | [2] 8.6% | [3] 0.1% | [4] -2.55% | [5] -1% | [6] 14.7%

COC(=O)c1nn(-c2ccccc2)c2nc3ccccc3c-2c1C(=O)OC
inactive: [1] 39.8% | [2] 17% | [3] 31% | [4] 18.5% | [5] 20.9% | [6] 36.5%

O=C(Nc1nc2c(ncn2C2OC(CO)C(O)C2O)c(=O)[nH]1)c1ccccc1 (stereo unspecified)
inactive: [1] 2.45% | [2] -26.9% | [3] -20.2% | [4] 11.6% | [5] 12.7% | [6] 15.6%

N=C(CNC(=O)OCc1ccccc1)N1CCCC1C(=O)O (stereo unspecified)
inactive: [1] 13.6% | [2] 2.8% | [3] 0.9% | [4] -1.7% | [5] -1.8% | [6] -6.95%

CCC/C(Cl)=N/OC(=O)Nc1cc(C(F)(F)F)ccc1OC
inactive: [1] -34.1% | [2] 17.6% | [3] 5.8% | [4] 8.5% | [5] 40.6% | [6] 21.3%

CC1(C)OC2C(C3N(c4ccccc4)CCN3c3ccccc3)OC(n3ccc(=O)[nH]c3=O)C2O1 (stereo unspecified)
inactive: [1] -37.4% | [2] -5.85% | [3] -8.35% | [4] 14.1% | [5] -2.5% | [6] -12.7%

CCC(c1ccc(N(C)C)cc1)c1ccc(N(C)C)cc1
inactive: [1] 3.8% | [2] -48.9% | [3] 1.6% | [4] 8.35% | [5] 0.05% | [6] 4.2%

O=C(CC(=O)C(F)(F)F)c1ccc2c(c1)Cc1ccccc1-2
inactive: [1] -10.2% | [2] 28.9% | [3] 3.75% | [4] 14.9% | [5] -2.7% | [6] 23.6%

O=C1CC2C(=O)N(Cc3ccccc3)C1C(S(=O)(=O)c1ccccc1)C2S(=O)(=O)c1ccccc1 (stereo unspecified)
inactive: [1] 10.4% | [2] 9.4% | [3] 2.75% | [4] 26.9% | [5] -8.7% | [6] 23.9%

CCCCCCCCCCCCCCNCCCCCCCCCCCCCC
inactive: [1] 21% | [2] -9% | [3] 23.8% | [4] 32.2% | [5] 17.1% | [6] 17.4%

CSC(=S)Nc1nc2ccc(C)cc2s1
inactive: [1] 21.4% | [2] 0.4% | [3] -2.95% | [4] -15% | [5] 11.3% | [6] -14.8%

O=C(CO)c1ccccc1
inactive: [1] -11.9% | [2] 10.3% | [3] -3.8% | [4] 25.6% | [5] 4% | [6] 19.6%

COc1cc2cc3c4cc(OC)c(OC)cc4cc[n+]3cc2cc1OC
inactive: [1] -4.5% | [2] -54.5% | [3] -2.8% | [4] -12.3% | [5] -15.8% | [6] -68%

OCCn1c2ccccc2c2ccccc21
inactive: [1] 20.2% | [2] -2.65% | [3] 18.6% | [4] -17.2% | [5] 14% | [6] -0.7%

CCOC(N)=C(C#N)C#N
inactive: [1] 12.6% | [2] 15.1% | [3] 3.45% | [4] 21.4% | [5] 23.1% | [6] 11.8%

O=NNc1nc2ncccc2cc1-c1ccccc1Cl
inactive: [1] -7.8% | [2] -6.05% | [3] -5.9% | [4] 9.75% | [5] -22.2% | [6] -8.2%

CCCCCCCC(=O)NN
inactive: [1] -20.9% | [2] -27.6% | [3] -12.9% | [4] -4.7% | [5] -11.9% | [6] 10.3%

COc1ccc(CCN2CN=C(Sc3ccc([N+](=O)[O-])cc3Cl)NC2)cc1OC
inactive: [1] 11% | [2] -11.2% | [3] 7.55% | [4] 10% | [5] 21.9% | [6] 11.1%

CC1(C)CC23C4COC(=O)C2CCC1C3CC4=O (stereo unspecified)
inactive: [1] -7.25% | [2] -18.1% | [3] 20.4% | [4] -0.7% | [5] -0.25% | [6] -21.4%

C=C(C)CC(O)CCCCC (stereo unspecified)
inactive: [1] 15.1% | [2] -5.85% | [3] 19.7% | [4] -33.9% | [5] 17.3% | [6] -13.3%
